# Assay results as given in PubChem BioAssay AID1159580 (chemical genetic matrix, 2015).
# About 2,000 (36%) of roughly 5,500 compounds were called active. Inconclusive results (about 18%) are left out. Some of the results follow. Unmarked numbers belong to inactive results. No stated cut-off is given here; in the data, active means normalized growth mostly below about 0.91 (no sharp cut-off); inconclusive means no clear call, values can overlap the other calls; inactive means mostly above about 0.92.
# Assay: chemical genetic growth profiling, strain panel (AID 1159580);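 further: tested at 20 µM; growth read once vehicle control cultures reached saturation at 30 °C; 1 = growth at the plate median or of vehicle wells; lower values mean less growth of the strain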
# Conditions: growth OD
# [1] = S. cerevisiae deletion strains, locus YAL040C, strain CLN3, hits give low values
# [2] = S. cerevisiae deletion strains, locus YDR363W, strain ESC2, hits give low values
# [3] = S. cerevisiae deletion strains, locus YER002W, strain NOP16, hits give low values
# [4] = S. cerevisiae deletion strains, locus YMR263W, strain SAP30, hits give low values
# [5] = S. cerevisiae deletion strains, locus YMR307W, strain GAS1, hits give low values
# [6] = S. cerevisiae deletion strains, locus YNL175C, strain NOP13, hits give low values
# [7] = S. cerevisiae deletion strains, locus YNL224C, strain SQS1, hits give low values
# [8] = S. cerevisiae deletion strains, locus YPL055C, strain LGE1, hits give low values
# [9] = S. cerevisiae deletion strains, locus YCL061C, strain MRC1 (second series), hits give low values
# [10] = S. cerevisiae deletion strains, locus YDR150W, strain NUM1, hits give low values
# [11] = S. cerevisiae deletion strains, locus YGR078C, strain PAC10, hits give low values
# [12] = S. cerevisiae deletion strains, locus YNL153C, strain GIM3, hits give low values
# [13] = S. cerevisiae deletion strains, locus YNL197C, strain WHI3, hits give low values
# [14] = S. cerevisiae deletion strains, locus YOR083W, strain WHI5 (second series), hits give low values
# [15] = S. cerevisiae deletion strains, locus YNL322C, strain KRE1, hits give low values
# [16] = S. cerevisiae deletion strains, locus YPL241C, strain CIN2, hits give low values
# [17] = S. cerevisiae deletion strains, locus YGR229C, strain SMI1, hits give low values
# [18] = S. cerevisiae deletion strains, locus YJR075W, strain HOC1, hits give low values
# [19] = S. cerevisiae deletion strains, locus YAL013W, strain DEP1, hits give low values
# [20] = S. cerevisiae deletion strains, locus YBR229C, strain ROT2, hits give low values
# [21] = S. cerevisiae deletion strains, locus YDL101C, strain DUN1, hits give low values
# [22] = S. cerevisiae deletion strains, locus YDL134C, strain PPH21, hits give low values
# [23] = S. cerevisiae deletion strains, locus YEL061C, strain CIN8, hits give low values
# [24] = S. cerevisiae deletion strains, locus YHR030C, strain SLT2, hits give low values
# [25] = S. cerevisiae deletion strains, locus YHR087W, strain rtc3, hits give low values
# [26] = S. cerevisiae deletion strains, locus YJR043C, strain POL32, hits give low values
# [27] = S. cerevisiae deletion strains, locus YKL190W, strain CNB1, hits give low values
# [28] = S. cerevisiae deletion strains, locus YLR039C, strain RIC1, hits give low values
# [29] = S. cerevisiae deletion strains, locus YLR058C, strain SHM2 (second series), hits give low values
# [30] = S. cerevisiae deletion strains, locus YLR085C, strain ARP6, hits give low values
# [31] = S. cerevisiae deletion strains, locus YLR262C, strain YPT6, hits give low values
# [32] = S. cerevisiae deletion strains, locus YML094W, strain GIM5, hits give low values
# [33] = S. cerevisiae deletion strains, locus YMR219W, strain ESC1, hits give low values
# [34] = S. cerevisiae deletion strains, locus YNL298W, strain CLA4 (second series), hits give low values
# [35] = S. cerevisiae deletion strains, locus YNR030W, strain Alg12, hits give low values
# [36] = S. cerevisiae deletion strains, locus YOL006C, strain TOP1, hits give low values
# [37] = S. cerevisiae deletion strains, locus YPR135W, strain CTF4, hits give low values
structure (smiles),measurement,setting,value
CCCCCCCCCC[Si](C)(C)CCC(=O)NC(Cc1ccc(C)cc1)c1ccccc1 (stereo not drawn),normalized growth,[1],1.03
same,normalized growth,[2],0.974
same,normalized growth,[3],1.11 [resistant] (active)
same,normalized growth,[4],0.998
same,normalized growth,[5],1.01
same,normalized growth,[6],1.05
same,normalized growth,[7],1.17 [resistant] (active)
same,normalized growth,[8],1
CCCCCCCCCC(=O)NC(CN1CCOCC1)[C@H](O)c1ccccc1 (stereo partly drawn),normalized growth,[1],0.989
same,normalized growth,[9],0.987
same,normalized growth,[10],0.977
same,normalized growth,[2],0.942
same,normalized growth,[3],0.963
same,normalized growth,[11],0.97
same,normalized growth,[4],1
same,normalized growth,[12],0.941
same,normalized growth,[6],0.962
same,normalized growth,[13],0.944
same,normalized growth,[7],0.978
same,normalized growth,[14],0.971
same,normalized growth,[8],0.957
CC[C@H](NC(=O)c1c(C)c(-c2ccccc2)nc2ccccc12)c1ccccc1,normalized growth,[1],1.03
same,normalized growth,[10],0.987
same,normalized growth,[2],1.04
same,normalized growth,[3],1.02
same,normalized growth,[5],1.06
same,normalized growth,[12],0.979
same,normalized growth,[6],1.03
same,normalized growth,[13],1.04
same,normalized growth,[7],1
same,normalized growth,[15],0.995
same,normalized growth,[14],1.07
same,normalized growth,[16],0.987
N#CC(C#N)=C(N)/C(C#N)=C/c1ccc(O)cc1,normalized growth,[1],0.962
same,normalized growth,[9],0.998
same,normalized growth,[2],0.999
same,normalized growth,[3],1
same,normalized growth,[11],1
same,normalized growth,[17],1.04
same,normalized growth,[18],0.957
same,normalized growth,[4],1
same,normalized growth,[5],1
same,normalized growth,[6],0.999
same,normalized growth,[13],0.989
same,normalized growth,[7],1
same,normalized growth,[15],0.99
same,normalized growth,[14],1.01
same,normalized growth,[8],1
CCOC(=O)/C(C#N)=C/c1ccc(Br)cc1,normalized growth,[19],0.971
same,normalized growth,[20],0.805 (active)
same,normalized growth,[21],0.875 (active)
same,normalized growth,[22],0.972
same,normalized growth,[10],0.893
same,normalized growth,[23],0.754 (active)
same,normalized growth,[11],0.903 (active)
same,normalized growth,[24],0.258 (active)
same,normalized growth,[25],0.821 (active)
same,normalized growth,"S. cerevisiae deletion strains, locus YJL187C, strain SWE1, hits give low values",0.846 (active)
same,normalized growth,[26],0.851 (active)
same,normalized growth,[18],0.828 (active)
same,normalized growth,[27],0.804 (active)
same,normalized growth,[28],0.646 (active)
same,normalized growth,[29],0.977
same,normalized growth,[30],0.375 (active)
same,normalized growth,[31],0.72 (active)
same,normalized growth,[32],0.828 (active)
same,normalized growth,[33],0.926 (active)
same,normalized growth,[4],0.913
same,normalized growth,[12],0.836 (active)
same,normalized growth,[34],0.717 (active)
same,normalized growth,[15],0.967
same,normalized growth,[35],0.765 (active)
same,normalized growth,[36],0.593 (active)
same,normalized growth,[8],0.865
same,normalized growth,[16],0.717 (active)
same,normalized growth,[37],0.585 (active)
same,normalized growth,"S. cerevisiae strains, strain wild type, hits give low values",0.954
N#C/C(=C\c1ccc(O)c(O)c1)C(=O)NCc1ccccc1,normalized growth,[19],0.997
same,normalized growth,[1],0.984
same,normalized growth,[9],1
same,normalized growth,[10],1
same,normalized growth,[2],1
same,normalized growth,[3],1.01
same,normalized growth,[11],1.01
same,normalized growth,[18],0.992
same,normalized growth,[4],1.01
same,normalized growth,[5],1
same,normalized growth,[12],1.02
same,normalized growth,[6],1.01
same,normalized growth,[13],1.02
same,normalized growth,[7],0.999
same,normalized growth,[14],1.03
same,normalized growth,[16],1
O=[N+]([O-])c1ccc(Oc2cccc3cccnc23)cc1,normalized growth,[19],1.01
same,normalized growth,[20],1
same,normalized growth,[21],0.942
same,normalized growth,[22],0.993
same,normalized growth,[10],1
same,normalized growth,[23],0.98
same,normalized growth,[11],0.991
same,normalized growth,[24],0.736
same,normalized growth,[25],1
same,normalized growth,[26],0.98
same,normalized growth,[18],1.02
same,normalized growth,[28],0.805
same,normalized growth,[29],1
same,normalized growth,[30],0.959
same,normalized growth,[31],0.799 (active)
same,normalized growth,[32],0.991
same,normalized growth,[33],0.993
same,normalized growth,[4],1
same,normalized growth,[5],0.719
same,normalized growth,[12],0.848 (active)
same,normalized growth,[34],0.892
same,normalized growth,[15],1
same,normalized growth,[35],0.994
same,normalized growth,[36],0.872
same,normalized growth,[8],0.919
same,normalized growth,[16],0.854 (active)
same,normalized growth,[37],0.754
O=[N+]([O-])c1ccc(OCCCOc2ccc([N+](=O)[O-])cc2)cc1,normalized growth,[19],1
same,normalized growth,[20],0.978
same,normalized growth,[21],0.98
same,normalized growth,[10],0.988
same,normalized growth,[23],0.979
same,normalized growth,[11],0.991
same,normalized growth,[17],0.995
same,normalized growth,[24],0.91
same,normalized growth,[25],0.973
same,normalized growth,[26],1.01
same,normalized growth,[18],0.971
same,normalized growth,[27],1
same,normalized growth,[28],0.966
same,normalized growth,[29],0.975
same,normalized growth,[30],0.993
same,normalized growth,[31],0.969
same,normalized growth,[32],0.934
same,normalized growth,[33],0.983
same,normalized growth,[4],1.01
same,normalized growth,"S. cerevisiae deletion strains, locus YNL128W, strain TEP1, hits give low values",0.996
same,normalized growth,[12],0.995
same,normalized growth,[34],0.961
same,normalized growth,[15],0.99
same,normalized growth,[35],0.979
same,normalized growth,[36],0.97
same,normalized growth,[8],1.02
same,normalized growth,[16],0.953
same,normalized growth,[37],0.932
